# Measured values reported in the supplement of paper PMC8728848.
# The sample as a whole holds a higher share of the strongest signals than the screen did.
# Key:
# Assay in all cases: glycan array binding signal (z-score within array); higher = stronger binding
# Settings in all cases: glycan notation: IUPAC condensed, linker removed
# [1] = target: Fuc(a1-2)Gal(b1-3)GlcNAc(b1-2)Man(a1-3)[Fuc(a1-2)Gal(b1-3)GlcNAc(b1-2)Man(a1-6)]Man(b1-4)GlcNAc(b1-4)[Fuc(a1-6)]GlcNAc
# Summary of the method: (§1)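 Arrays were curated from the Consortium for Functional Glycomics database, 3228 in total, and kept only where the protein sequence was available. Binding is expressed as a within-array Z-score. This score was averaged across arrays of the same protein sequence at different concentrations or buffers and across linkers, and negative values can be read as non-binding.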
# [2] = target: Fuc(a1-2)Gal(b1-3)GlcNAc(b1-3)GalNAc
# Summary of the method: as §1
# [3] = target: Fuc(a1-2)Gal(b1-3)[Fuc(a1-4)]GlcNAc(b1-3)[Gal(b1-4)GlcNAc(b1-6)]Gal(b1-4)Glc
# Summary of the method: as §1
# [4] = target: Fuc(a1-2)Gal(b1-4)GlcNAc(b1-3)Gal(b1-4)GlcNAc
# Summary of the method: as §1
# [5] = target: Fuc(a1-2)Gal(b1-4)GlcNAc(b1-3)Gal(b1-4)GlcNAc(b1-3)Gal(b1-4)GlcNAc
# Summary of the method: as §1
# [6] = target: Fuc(a1-2)Gal(b1-4)[Fuc(a1-3)]GlcNAc(b1-3)Gal(b1-4)[Fuc(a1-3)]GlcNAc(b1-3)Gal(b1-4)[Fuc(a1-3)]GlcNAc
# Summary of the method: as §1
# [7] = target: Fuc(a1-2)[Gal(a1-3)]Gal(b1-4)GlcNAc(b1-2)Man(a1-3)[Fuc(a1-2)[Gal(a1-3)]Gal(b1-4)GlcNAc(b1-2)Man(a1-6)]Man(b1-4)GlcNAc(b1-4)[Fuc(a1-6)]GlcNAc
# Summary of the method: as §1
# [8] = target: Fuc(a1-2)[Gal(a1-3)]Gal(b1-4)[Fuc(a1-3)]GlcNAc(b1-3)GalNAc
# Summary of the method: as §1
# [9] = target: Fuc(a1-2)[GalNAc(a1-3)]Gal(b1-4)GlcNAc(b1-3)Gal(b1-4)GlcNAc
# Summary of the method: as §1
# [10] = target: Fuc(a1-2)[GalNAc(a1-3)]Gal(b1-4)GlcNAc(b1-3)Gal(b1-4)GlcNAc(b1-3)Gal(b1-4)GlcNAc
# Summary of the method: as §1
# [11] = target: Fuc(a1-3)GlcNAc
# Summary of the method: as §1
# [12] = target: Gal(b1-2)Gal
# Summary of the method: as §1
# [13] = target: Gal(b1-3)GalNAc(a1-3)[Fuc(a1-2)]Gal(b1-4)Glc
# Summary of the method: as §1
# [14] = target: Gal(b1-3)GlcNAc(b1-2)Man(a1-3)[Gal(b1-3)GlcNAc(b1-2)Man(a1-6)]Man(b1-4)GlcNAc(b1-4)GlcNAc
# Summary of the method: as §1
# [15] = target: Gal(b1-3)[Fuc(a1-4)]GlcNAc(b1-2)Man(a1-3)[Gal(b1-3)[Fuc(a1-4)]GlcNAc(b1-2)Man(a1-6)]Man(b1-4)GlcNAc(b1-4)GlcNAc
# Summary of the method: as §1
# [16] = target: Gal(b1-3)[Fuc(a1-4)]GlcNAc(b1-2)Man(a1-3)[Gal(b1-3)[Fuc(a1-4)]GlcNAc(b1-2)Man(a1-6)]Man(b1-4)GlcNAc(b1-4)[Fuc(a1-6)]GlcNAc
# Summary of the method: as §1
# [17] = target: Gal(b1-4)GlcNAc(b1-3)Gal(b1-4)GlcNAc(b1-3)Gal(b1-4)GlcNAc
# Summary of the method: as §1
# [18] = target: Gal(b1-4)GlcNAc(b1-6)Gal(b1-4)GlcNAc
# Summary of the method: as §1
# [19] = target: Gal4S(b1-4)GlcNAc
# Summary of the method: as §1
# [20] = target: Gal6S(b1-4)Glc
# Summary of the method: as §1
# [21] = target: Gal6S(b1-4)GlcNAc
# Summary of the method: as §1
# [22] = target: GlcNAc(b1-2)Man(a1-3)[GlcNAc(b1-4)][GlcNAc(b1-2)Man(a1-6)]Man(b1-4)GlcNAc(b1-4)GlcNAc
# Summary of the method: as §1
# [23] = target: Neu5Ac(a2-3)Gal(b1-3)GlcNAc(b1-3)GalNAc
# Summary of the method: as §1
# [24] = target: Neu5Ac(a2-6)Gal(b1-4)GlcNAc(b1-2)Man(a1-3)[Gal(b1-4)GlcNAc(b1-2)Man(a1-6)]Man(b1-4)GlcNAc(b1-4)GlcNAc
# Summary of the method: as §1
# [25] = target: Neu5Ac(a2-6)Gal(b1-4)GlcNAc(b1-2)Man(a1-6)[Man(a1-3)]Man(b1-4)GlcNAc(b1-4)GlcNAc
# Summary of the method: as §1
# [26] = target: Neu5Ac(a2-6)Gal(b1-4)GlcNAc(b1-3)Gal(b1-3)GlcNAc
# Summary of the method: as §1
# [27] = target: Neu5Ac(a2-6)Gal(b1-4)GlcNAc(b1-3)Gal(b1-4)GlcNAc(b1-3)Gal(b1-4)GlcNAc
# Summary of the method: as §1
# [28] = target: Neu5Gc(a2-3)Gal(b1-4)GlcNAc
# Summary of the method: as §1
binder,measurement,setting,value
Gal 7 (Canis lupus) (protein) MAGSSNVPHKTSLPEGIRVGTVMRIRGVVPNKAGRFYVNLLCGEAPGSEAALHFNPRLDESTVVFNTLEQGAWGREERGTGIPFQRGQPFDVLLIATDEGFKAVVGDSEYHHFRYRIPPARVRLLEVGGDLQLESVSVF,glycan array binding signal (z-score),[1],-0.169
same,glycan array binding signal (z-score),[2],-0.187
same,glycan array binding signal (z-score),[3],-0.135
same,glycan array binding signal (z-score),[4],9.85
same,glycan array binding signal (z-score),[5],8.28
same,glycan array binding signal (z-score),[6],5.78
same,glycan array binding signal (z-score),[7],1.25
same,glycan array binding signal (z-score),[8],-0.16
same,glycan array binding signal (z-score),[9],3.55
same,glycan array binding signal (z-score),[10],2.59
same,glycan array binding signal (z-score),[11],-0.217
same,glycan array binding signal (z-score),[12],-0.214
same,glycan array binding signal (z-score),[13],0.252
same,glycan array binding signal (z-score),[14],-0.08
same,glycan array binding signal (z-score),[15],-0.166
same,glycan array binding signal (z-score),[16],-0.199
same,glycan array binding signal (z-score),[17],3.2
same,glycan array binding signal (z-score),[18],-0.206
same,glycan array binding signal (z-score),[19],-0.2
same,glycan array binding signal (z-score),[20],-0.204
same,glycan array binding signal (z-score),[21],-0.195
same,glycan array binding signal (z-score),[22],-0.186
same,glycan array binding signal (z-score),[23],-0.22
same,glycan array binding signal (z-score),[24],-0.212
same,glycan array binding signal (z-score),[25],-0.212
same,glycan array binding signal (z-score),[26],3.85
same,glycan array binding signal (z-score),[27],3.5
same,glycan array binding signal (z-score),[28],-0.217
